The test system of assay [1] is Zika virus NS2B-NS3 protease (unlinked complex). Nature of the assay: Primary screen GU Rhodamine qHTS for Zika virus inhibitors: Unlinked NS2B-NS3 protease assay (AID 1347159). Note: nearly all actives have a fitted effect of over 60% in size. Note: potency is the fitted concentration of half-maximal effect. To be noted: Recombinant ZIKV NS2B-NS3 protease, Rhodamine110 substrate fluorescence; series mostly up to 107 µM. The procedure, abridged:
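Percent inhibition derives from the 15-min fluorescence change (ex 480, em 540 nm), normalized to no-enzyme and no-inhibitor wells. Reactions contained 25 nM NS2B-NS3 complex and 1.5 microM substrate in 10 mM Tris-HCl pH 8.0.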
A general note: In qHTS, concentration-response curves come from the screen itself.

Assay [2] has as its system Zika virus NS2B-NS3 protease (linked construct). As to the kind of experiment: Primary screen NINDS Rhodamine qHTS for Zika virus inhibitors (AID 1347160). Note: nearly all actives have a fitted effect of over 55% in size. The settings on record: purified NS2B-NS3 protease, Rhodamine110 substrate fluorescence; series mostly up to 57.1 µM. In a few lines:
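In 10 mM Tris-HCl pH 8.0 containing 0.01% Tween 20, linked NS2B-NS3 protease (25 nM final) is exposed to test compounds for 15 min. Cleavage of 1.5 microM Rhodamine110 substrate is tracked by fluorescence over 15 min.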

Records with an inconclusive call do not appear. Unmarked numbers belong to inactive results. The source made the active and inactive calls. Calls come from the whole dose curve; as a rule, active = well fitted inhibition curve with a large enough effect; inconclusive = small, poorly fitted or top-dose-only effect; inactive = no such curve, though single readings can be large or run the other way.
% is set by controls: 0 for no effect and ±100 for the full control effect.

Regarding `O=C1Nc2ccccc2C(O)(c2ccccc2)C1O` (stereo not drawn), the Potency result in assay [1] and in assay [2] was “inactive” each time.
With `Nc1ccc(-c2cccc3c(=O)cc(N4CCOCC4)oc23)cc1`, the Potency entry in assay [1] and in assay [2] was “inactive” throughout.
`NCc1ccc(Nc2ncc(F)c(Nc3ccccc3)n2)cc1`: the Potency entry in assay [1] and in assay [2] was “inactive” throughout.
For `Nc1nc(-n2cc(C(=O)O)c(=O)c3cc(F)c(N4CC(O)C4)c(Cl)c32)c(F)cc1F`, the Potency result in assay [1] and in assay [2] was “inactive” throughout.
For `O=C(O)c1cc2cccc([N+](=O)[O-])c2[nH]1`, the Potency entry in assay [1] and in assay [2] was “inactive” throughout.
As for `Cc1ccc(NC(=O)c2ccc(CN3CC[C@H](N(C)C)C3)c(C(F)(F)F)c2)cc1Nc1nccc(-c2cncnc2)n1`, the Potency entry in assay [1] and in assay [2] was “inactive” throughout.
As to `CC(=O)O[C@@H]1[C@H](O)[C@@H](O[C@@H]2O[C@@H](C)[C@H](O[C@@H]3OC[C@@H](O)[C@H](O[C@@H]4OC[C@@H](O)[C@H](O)[C@H]4O)[C@H]3O)[C@@H](O[C@@H]3O[C@H](CO)[C@@H](O)[C@H](O)[C@H]3O)[C@H]2O)[C@H](OC(=O)[C@]23CCC(C)(C)C[C@H]2C2=CCC4[C@@]5(C)CC[C@H](O[C@@H]6O[C@H](C(=O)O)[C@@H](O)[C@H](O[C@@H]7OC[C@@H](O)[C@H](O)[C@H]7O)[C@H]6O[C@@H]6O[C@H](CO)[C@H](O)[C@H](O)[C@H]6O)[C@@](C)(C=O)C5CC[C@@]4(C)[C@]2(C)CC3)O[C@@H]1C` (stereo partly drawn), the activity change, negative = inhibition in assay [1] is -1.88% [at 19.1 µM]; in assay [2], 7.65% [at 10.7 µM].
In the case of `CNC(=O)c1cc(Oc2ccc3nc(N[C@@H]4CCCC[C@H]4O)sc3c2)ccn1`, the Potency result in assay [1] and in assay [2] was “inactive” throughout.
In the case of `C[C@H]1O[C@@H](O[C@H]2CC[C@@]3(C)C(CC[C@]4(C)C3CC=C3C5CC(C)(C)CC[C@]5(C(=O)O)CC[C@]34C(=O)O)C2(C)C)[C@H](O)[C@@H](O)[C@@H]1O` (stereo partly drawn), the Potency result in assay [1] and in assay [2] was “inactive” throughout.
Consider `C[C@@H]1O[C@@H](O[C@@H]2[C@@H](O)[C@H](O[C@H]3[C@H](O[C@H]4CC[C@@]5(C)C(CC[C@]6(C)C5CC=C5[C@@H]7CC(C)(C)CC[C@]7(C(=O)O[C@@H]7O[C@H](CO)[C@@H](O)[C@H](O)[C@H]7O[C@@H]7O[C@@H](C)[C@H](O[C@@H]8O[C@@H](C)[C@H](O)[C@@H](O)[C@H]8O)[C@@H](O)[C@H]7O)CC[C@]56C)[C@@]4(C)CO)O[C@H](C(=O)O)[C@@H](O)[C@@H]3O)O[C@H](CO)[C@H]2O)[C@H](O)[C@H](O)[C@H]1O` (stereo partly drawn), for which the figures for the activity change, negative = inhibition in assay [1] and in assay [2] were 22.9% [at 19.1 µM] and 3.12% [at 10.7 µM], respectively.
In the case of `COc1cc(C(=O)OC[C@@]2(O)CO[C@@H](O[C@H]3[C@H](Oc4ccc(C(=O)O)cc4OC)O[C@H](CO)[C@@H](O)[C@@H]3O)[C@@H]2O)ccc1O`, the Potency entry in assay [1] and in assay [2] was “inactive” throughout.
On to `C=C1C(=O)OC2C1C(O)CC1(C)C(O)CCC(C=O)C21` (stereo not drawn), for which the Potency result in assay [1] and in assay [2] was “inactive” each time.
As for `COc1ccc(CC2NCCc3c2[nH]c2ccc(C)cc32)cc1OC` (stereo not drawn), the Potency entry in assay [1] and in assay [2] was “inactive” in each case.
`CCCN1CCN(c2ccc(C(=O)NC3(C(=O)NCC#N)CCCCC3)cc2)CC1`: the Potency entry in assay [1] and in assay [2] was “inactive” in each case.
Consider `CC1CCC2(C(=O)O)CCC3(C)C(=CCC4C5(C)CCC(OC(=O)/C=C/c6ccccc6)C(C)(C)C5CCC43C)C2C1C` (stereo not drawn), for which the Potency result in assay [1] and in assay [2] was “inactive” each time.
As for `CC1(CCOC2OC(CO)C(O)C(O)C2O)CCC23OC2(C1)C(O)CC1C(C)(C(=O)O)CCCC13C` (stereo not drawn), the Potency entry in assay [1] and in assay [2] was “inactive” throughout.
In the case of `CN1CCC(Nc2nc(Nc3ccc(Oc4ccccc4)cc3)c3c(=O)[nH]cc(Br)c3n2)CC1`, the Potency result in assay [1] and in assay [2] was “inactive” throughout.
In the case of `CNS(=O)(=O)CC1CCC(N(C)c2ncnc3[nH]ccc23)CC1` (stereo not drawn), the Potency entry in assay [1] and in assay [2] was “inactive” in each case.
Take `COc1c(/C=C/C(C)(C)O)ccc2c1C(=O)OCc1cc(C)cc(O)c1O2`: the Potency entry in assay [1] and in assay [2] was “inactive” throughout.
As for `Cc1nc(NC(=O)N2CCCC2C(N)=O)sc1-c1csc(C(C)(C)C)n1` (stereo not drawn), the Potency result in assay [1] and in assay [2] was “inactive” in each case.
For `CC(=O)C1=CCC2C3CCC4CC(O[C@@H]5O[C@H](CO)[C@@H](O[C@@H]6O[C@@H](C)[C@H](O)[C@@H](O)[C@H]6O)[C@H](O)[C@H]5O[C@@H]5O[C@H](CO)[C@@H](O)[C@H](O)[C@H]5O)CCC4(C)C3CCC12C` (stereo partly drawn), the Potency entry in assay [1] and in assay [2] was “inactive” in each case.
For `CC1OC(OC2C(OC3C(O[C@H]4CC[C@@]5(C)C(CC[C@]6(C)C5C(=O)C=C5C7CC(C)(C)CC(O)[C@]7(C)CC[C@]56C)C4(C)C)OC(C(=O)O)C(O)C3O)OCC(O)C2O)C(O)C(O)C1O` (stereo partly drawn), the Potency result in assay [1] and in assay [2] was “inactive” in each case.
As for `O=c1[nH]ccc2cc(OC3CCNCC3)ccc12`, the Potency entry in assay [1] and in assay [2] was “inactive” in each case.
On to `O=C(O[C@H]1[C@@H]2C=CO[C@@H](O[C@@H]3O[C@H](CO)[C@@H](O)[C@H](O)[C@H]3O)[C@@H]2[C@@]2(CO)O[C@@H]12)c1ccccc1`, for which the Potency entry in assay [1] and in assay [2] was “inactive” throughout.
On to `CCC(C)C(=O)O[C@H]1CCC=C2C=C[C@H](C)[C@H](CC[C@@H](O)C[C@@H](O)CC(=O)O)[C@H]21` (stereo partly drawn), for which the Potency result in assay [1] and in assay [2] was “inactive” throughout.
As for `NC1(C(=O)NC(CCO)c2ccc(Cl)cc2)CCN(c2ncnc3[nH]ccc23)CC1` (stereo not drawn), the Potency entry in assay [1] and in assay [2] was “inactive” each time.
Take `C/C(=C\CCC1(C)C2CCC(C2)C1(C)O)C(=O)O` (stereo not drawn): in assay [1], the Potency was 22.4 µM (active). Further, the Potency result in assay [2] was “inactive”.
Turning to `COc1cc(OC)c(/C=C/S(=O)(=O)Cc2ccc(OC)c(NCC(=O)O)c2)c(OC)c1`, the Potency result in assay [1] and in assay [2] was “inactive” in each case.
`C[C@@H]1CC[C@]2(C(=O)OC3OC(CO)C(O)C(O)C3O)CC[C@]3(C)C(=CCC4[C@@]5(C)CC[C@H](O)[C@](C)(C(=O)O)C5CC[C@]43C)C2[C@]1(C)O` (stereo partly drawn): the Potency entry in assay [1] and in assay [2] was “inactive” throughout.

The record behind these values is PubChem BioAssay (NCATS).
